Measured values as given in PubChem BioAssay.
Calls of active or inactive are those of the source. Unless noted, how the calls were made is not given here.

Assays:
[1] = tested on: XIP peptide (Xip251-270) binding; assay: small-molecule binders of XIP peptide, primary screen, biochemical, small-molecule microarray, fluorescence 635/667 nm, 0.1 µg/mL protein (AID 1182); settings: fluorescent protein binding, 635 nm, higher = more signal, called active from +8 up or from −8 down
[2] = tested on: XIP peptide (Xip251-270); assay: small-molecule binders of XIP peptide, primary screen, biochemical, small-molecule microarray, fluorescence 635/667 nm, 0.5 µg/mL protein (AID 1183); settings: small-molecule microarray binding, fluorescence 635 nm; higher = more signal
[3] = Plasmodium falciparum growth inhibition, primary screen, strain 3D7, DAPI fluorescence, 100 nL (AID 1184);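 further: parasites grown inside human red blood cells in medium with human serum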; settings: P. falciparum 3D7 growth, 3 d, higher = more signal
[4] = molecular target: Homeobox protein Hox-A13 (Mus musculus) (UniProt Q62424); assay: inhibitors of HoxA13-DNA binding, primary screen, biochemical, fluorescence polarization, labeled oligonucleotide (AID 1185); settings: 15 min, higher = more signal, called active from +8 up or from −8 down
Chain of Homeobox protein Hox-A13 (Mus musculus) (Q62424 whole entry, looked up): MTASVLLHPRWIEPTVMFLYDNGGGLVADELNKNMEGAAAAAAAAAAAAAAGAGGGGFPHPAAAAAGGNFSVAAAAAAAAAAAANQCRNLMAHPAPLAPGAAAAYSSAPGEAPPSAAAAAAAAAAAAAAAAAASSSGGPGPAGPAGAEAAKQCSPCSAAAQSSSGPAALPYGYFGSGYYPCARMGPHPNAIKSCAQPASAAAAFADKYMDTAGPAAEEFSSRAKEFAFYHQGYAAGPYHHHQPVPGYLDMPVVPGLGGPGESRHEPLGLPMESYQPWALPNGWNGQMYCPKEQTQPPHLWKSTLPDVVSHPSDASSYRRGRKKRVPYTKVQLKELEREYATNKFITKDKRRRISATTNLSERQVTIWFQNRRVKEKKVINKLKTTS

[5] = inhibitors of hydroxyurea-induced Chk1 phosphorylation, primary screen, imaging, HeLa, phospho-Chk1 antibody, percent positive cells (AID 1186); settings: hydroxyurea-induced phospho-Chk1 immunofluorescence imaging, higher = more signal
[6] = inhibitors of hydroxyurea-induced Chk1 phosphorylation, primary screen, imaging, HeLa, phospho-Chk1 nuclear intensity (AID 1187); settings: hydroxyurea-induced phospho-Chk1 immunofluorescence imaging, higher = more signal

| Structure (SMILES) | composite z-score [1] | composite z-score [2] | z-score [3] | z-score [4] | z-score [5] | z-score [6] |
| --- | --- | --- | --- | --- | --- | --- |
| C=C(COC)/C(=C/C[C@H](OC(C)=O)c1cccc(OCCO)c1)c1cnc2ccccc2c1 | 1.46 (inactive) | 0.75 | -2.62 | -5.87 (inactive) | -0.104 (inactive) | 0.276 (inactive) |
| COCCOC(=O)N1C(=O)[C@@]2(c3cc(C#CCCO)ccc31)[C@H](C(N)=O)[C@H]1C(=O)O[C@H](c3ccccc3)[C@H](c3ccccc3)N1[C@@H]2c1ccc(OCCO)cc1 | 1.56 (inactive) | 0.769 | -0.624 | -1.24 (inactive) | 0.0923 (inactive) | -0.0574 (inactive) |
| COCCOC(=O)N1C(=O)[C@@]2(c3cc(C#CC4(O)CCCCCC4)ccc31)[C@H](C(=O)N1CCN(c3ncccn3)CC1)[C@H]1C(=O)O[C@H](c3ccccc3)[C@H](c3ccccc3)N1[C@@H]2c1ccccc1OCCO | 1.01 (inactive) | 0.61 | -2.07 | -0.77 (inactive) | -0.0411 (inactive) | 0.0349 (inactive) |
| [N-]=[N+]=Nc1ccccc1C[C@]1(C(=O)O)N=C(c2ccc(OCCCO)cc2)O[C@H]1c1ccccc1N=[N+]=[N-] | 0.466 (inactive) | 0.532 | -1.5 | -4.13 (inactive) | -0.281 (inactive) | 0.0939 (inactive) |
| O=C(CS)NCCCCCNC(=O)[C@@H]1C[C@@H]2C(=O)N[C@@H](Cc3ccccc3)C(=O)N2[C@@H]1c1cccc(OCCO)c1 | 0.74 (inactive) | 0.77 | -0.0054 | -2.89 (inactive) | 0.341 (inactive) | 0.581 (inactive) |
| COc1ccc(C#Cc2ccc3c(c2)[C@]2(C(=O)N3)[C@H](C(=O)Nc3nc4ccccc4s3)[C@H]3C(=O)O[C@H](c4ccccc4)[C@H](c4ccccc4)N3[C@@H]2c2ccccc2OCCO)cc1 | 0.416 (inactive) | 0.598 | -2.21 | -0.889 (inactive) | -0.347 (inactive) | -0.392 (inactive) |
| CCCCC(=C=CC[C@H](O)c1ccc(OCCO)cc1)C[C@H](O)c1cc(Cl)cc(Cl)c1O | -0.0399 (inactive) | 0.416 | -1.51 | -2.25 (inactive) | -0.0695 (inactive) | -0.301 (inactive) |
| COC(=O)c1c2oc(c1C(=O)OC)C(=O)N1CCC[C@H]1Cn1nncc1CN(Cc1ccccc1)C(=O)N[C@H](CO)CC2 | -0.0783 (inactive) | 0.59 | -0.414 | -3.78 (inactive) | 0.159 (inactive) | 0.306 (inactive) |
| Cc1ccc(F)cc1S(=O)(=O)N[C@@H]1CCN(Cc2cccc3[nH]ccc23)C1 | -0.605 (inactive) | 0.578 | -0.797 | -3.62 (inactive) | -0.561 (inactive) | -0.948 (inactive) |
| COc1ccc([Si](C)(C)[C@H]2[C@H](CC(=O)N3CCC[C@H]3CO)O[C@@]3(C(=O)N(Cc4ccc(N5CCC5=O)cc4)c4ccccc43)[C@@H]2C)cc1 | 1.18 (inactive) | 0.709 | -0.986 | -3.74 (inactive) | 0.312 (inactive) | -0.36 (inactive) |
| CN(C)C(=O)[C@]1(CCS(=O)(=O)c2ccccc2)N=C(c2ccc(OCCCO)cc2)O[C@@H]1c1ccccc1 | 0.428 (inactive) | 0.701 | -1.96 | -5.77 (inactive) | -0.161 (inactive) | 0.0689 (inactive) |
| C=C[C@@H](OC)[C@H](OC(=O)Nc1ccc(OC)cc1)c1ccc(OC)c(O)c1 | 2.2 (inactive) | 0.462 | 1.46 | -2.54 (inactive) | 1.11 (inactive) | 1.39 (inactive) |
| CN(C)C(=O)[C@@]1(Cc2ccccc2N=[N+]=[N-])N=C(c2ccc(OCCCO)cc2)O[C@H]1c1ccccc1 | 1.47 (inactive) | 0.821 | -2.19 | -4.9 (inactive) | -0.279 (inactive) | -0.303 (inactive) |
| [N-]=[N+]=Nc1ccccc1[C@@H]1OC(c2ccc(OCCCO)cc2)=N[C@]1(Cc1ccccc1)C(=O)NCc1ccccc1 | 0.174 (inactive) | 0.804 | -1.97 | -0.694 (inactive) | 0.458 (inactive) | 0.433 (inactive) |
| CCOC(=O)C1=C[C@@H](c2ccccc2)N(S(=O)(=O)c2ccc(C)cc2)[C@H]1c1ccccc1 | 0.598 (inactive) | 0.303 | -0.346 | 0.0724 (inactive) | 0.667 (inactive) | 0.529 (inactive) |
| O=C(NCC(O)CO)[C@@]1(CCS(=O)(=O)c2ccccc2)COC(c2ccc(OCCCO)cc2)=N1 (stereo not given in full) | -0.119 (inactive) | 0.696 | -0.475 | -5.1 (inactive) | -0.275 (inactive) | -0.556 (inactive) |
| O=C1OCC=C[C@H]2OC34C=CCN(c5ccc6ccccc6c5)C(=O)[C@H]3N(CCCCCO)C(=O)[C@@H]4[C@@H]12 (stereo not given in full) | 0.407 (inactive) | 0.351 | -0.471 | -4.6 (inactive) | 0.464 (inactive) | 0.0639 (inactive) |
| COC(=O)[C@@]1(Cc2ccc(OC)cc2)[C@H]2c3cc(C(=O)N4CCCC4)n(Cc4ccc(S(C)(=O)=O)cc4)c3C[C@H]2CN1C(=O)c1ccccc1 | 0.807 (inactive) | 0.511 | -1.42 | -3.91 (inactive) | 0.364 (inactive) | 0.202 (inactive) |
| CC(C)C[C@@H]1NC(=O)CNC(=O)[C@@]23C(=O)N[C@@H](Cc4ccccc4)C2[C@H](C)[C@@]2(C)O[C@H]2C3/C=C/C/C=C\CNC1=O (stereo not given in full) | 0.408 (inactive) | 0.767 | 0.0276 | -6.42 (inactive) | -0.284 (inactive) | 0.0034 (inactive) |
| C=C[C@@H](C)[C@@H](OC(=O)Nc1ccc(SC)cc1)c1ccc(OCCO)cc1 | -0.0412 (inactive) | 0.663 | -0.553 | -5.52 (inactive) | 0.129 (inactive) | 0.387 (inactive) |
| COC(=O)[C@@]1(Cc2ccccc2CN=[N+]=[N-])N=C(c2ccc(OCCCO)cc2)O[C@H]1c1ccccc1 | 2.54 (inactive) | 0.766 | -2.34 | -4.51 (inactive) | 0.022 (inactive) | 0.55 (inactive) |
| COc1ccc([Si](C)(C)[C@@H]2[C@@H](CCn3cc([C@H](O)c4ccccc4)nn3)O[C@]3(C(=O)N(Cc4cccc(N5C(=O)c6cccc7cccc5c67)c4)c4ccccc43)[C@H]2C)cc1 | 0.368 (inactive) | 0.45 | -2.38 | -1.19 (inactive) | -0.779 (inactive) | -1.33 (inactive) |
| COCCCNC(=O)[C@@]1(c2ccc([N+](=O)[O-])cc2)CC(=O)N(C(C)C)[C@@H]1c1ccc(CO)cc1 | -1.3 (inactive) | 0.64 | 0.382 | -0.803 (inactive) | 0.0991 (inactive) | 0.621 (inactive) |
| C=CCNC(=O)[C@H]1[C@@H]2C(=O)O[C@@H](c3ccccc3)[C@@H](c3ccccc3)N2[C@@H](c2ccc(O)cc2)[C@]12C(=O)N(C(=O)OCCOC)c1ccc(C#CCC(C(=O)OC)C(=O)OC)cc12 | 2.8 (inactive) | 0.761 | -2.07 | -0.414 (inactive) | -0.0546 (inactive) | -0.0093 (inactive) |
| COC(=O)C(CC#Cc1ccc2c(c1)[C@]1(C(=O)N2)[C@H](C(=O)Nc2nc3ccccc3s2)[C@H]2C(=O)O[C@H](c3ccccc3)[C@H](c3ccccc3)N2[C@@H]1c1ccc(OCCO)cc1)C(=O)OC | 3.13 (inactive) | 0.771 | -2.1 | 0.713 (inactive) | 0.0974 (inactive) | 0.531 (inactive) |
